# Screening data from PubChem BioAssay.
# Rows were chosen to be rich in hits. Some 5.9% of all compounds tested hit in one or more screens of this group.
# GALK inhibitor: qHTS Assay for Inhibitors of Human Galactokinase (GALK) | AID 1868, 2009 | Purified GALK, Kinase-Glo residual ATP luminescence | 0.007% of 270,000 active | Potency, µM (highest dose often 57.5 µM), hits mostly inhibitors
#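 The enzyme phosphorylates galactose (100 uM) using ATP (35 uM); inhibition is detected as higher residual ATP, quantified by bioluminescence after 1 h reaction at room temperature, pH 8.0.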
# TrxR1 substrate: qHTS Assay for Substrates of Mammalian Selenoprotein Thioredoxin Reductase 1 (TrxR1): qHTS | Potency, µM (titrated, usually from 114 µM) | 0.01% of 390,000 active | purified TrxR1 substrate turnover, NADPH consumption readout; also: nearly all actives have a fitted effect of over 50% in size
#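 Rat TrxR1, dispensed at 90 nM, was prereduced with 400 uM NADPH (final) for 5 min at ~22 deg C, then incubated with compound 15 min before 400 uM selenite. A first-read NADPH fluorescence drop versus no-compound background flagged substrates.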
# Coupling enz: qHTS Assay for Inhibitors of Fructose-1,6-bisphosphate Aldolase from Giardia Lamblia: Coupling assay counterscreen | coupling enzyme system counterscreen, AmpLite Red fluorescence | activity change, negative = inhibition, % at 58.2 µM, hits read low | 0.67% of 290,000 active; in the data active = activity change below about -30%
#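 First, compound is pin-transferred into glyceraldehyde-3-phosphate coupling-enzyme reagent at 57.5 uM final and held 10 min at RT. Next, substrate, coupling system and AmpLite Red are added. After 20 min RT, fluorescence (525/598 nm) is read.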
# RORg inh: qHTS for inhibitors of ROR gamma transcriptional activity; Potency, µM (series often up to 53.6 µM), actives largely listed as inhibitors; Drosophila S2 Gal4-RORgamma UAS-luciferase reporter, 20 h; 5.4% of 310,000 active; also: nearly all actives have a fitted effect of over 60% in size
# Target sequence (P51450 whole entry, looked up, the tested form may be a part): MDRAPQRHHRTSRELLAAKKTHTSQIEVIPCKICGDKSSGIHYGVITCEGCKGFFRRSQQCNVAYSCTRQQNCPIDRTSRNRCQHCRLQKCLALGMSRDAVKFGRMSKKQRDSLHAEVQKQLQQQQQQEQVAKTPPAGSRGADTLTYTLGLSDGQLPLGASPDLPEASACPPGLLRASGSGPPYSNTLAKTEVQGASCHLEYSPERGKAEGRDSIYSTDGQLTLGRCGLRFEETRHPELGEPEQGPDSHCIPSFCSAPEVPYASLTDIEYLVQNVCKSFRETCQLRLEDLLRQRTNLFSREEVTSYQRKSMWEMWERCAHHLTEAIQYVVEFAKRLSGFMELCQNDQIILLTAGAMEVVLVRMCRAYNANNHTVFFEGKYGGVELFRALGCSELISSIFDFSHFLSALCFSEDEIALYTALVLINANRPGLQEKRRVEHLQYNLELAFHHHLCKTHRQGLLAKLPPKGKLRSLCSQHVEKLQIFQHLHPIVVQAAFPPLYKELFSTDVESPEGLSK
#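 Luminescence from a UAS-regulated Photinus luciferase reporter in stably transfected Drosophila Schneider cells is measured; decreased signal marks ROR gamma inhibition. Fusion expression is induced by 700 uM copper sulfate for 20 hr.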
# VP16 counter: VP16 counterscreen qHTS for inhibitors of ROR gamma transcriptional activity; Drosophila S2 Gal4-VP16 UAS-luciferase, luminescence, 20 h; Potency, µM (highest dose often 53.6 µM), most hits filed as inhibitors; 3.5% of 310,000 active;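 also: Gal4-VP16 expression switched on by copper sulfate through the metallothionein promoter; nearly all actives have a fitted effect of over 50% in size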
# rTrxR1 inhibitor: qHTS Assay for Inhibitors of Mammalian Selenoprotein Thioredoxin Reductase 1 (TrxR1): qHTS; 1% of 390,000 active; Potency, µM (doses to about 114 µM), actives largely listed as inhibitors; recombinant rTrxR1, NADPH fluorescence consumption, selenite substrate; also: nearly all actives have a fitted effect of over 65% in size
#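 Rat TrxR1 (90 nM in the dispensed reagent) was pre-reduced with 400 uM NADPH for 5 min at room temperature, then incubated with compound for 15 min. After 400 uM selenite was added, NADPH fluorescence (Ex 340/Em 450 nm) was followed for 8 min.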
# Numbers stand for hits; i = inactive; ? = inconclusive; nt = no result given; [ ] = remark or other dose. Unless noted, calls follow the shape of the dose curve; as a rule, active = well fitted curve in the direction sought with a large enough effect; inconclusive = small, poorly fitted or top-dose-only effect, or another doubt; inactive = no such curve, though single readings can be large; an effect the other way counts as inactive or inconclusive.
SMILES,GALK inhibitor,TrxR1 substrate,Coupling enz,RORg inh,VP16 counter,rTrxR1 inhibitor
COc1ccc(NC(=O)COC(=O)CCc2nc3ccccc3c(=O)[nH]2)cc1Cl,nt,i,nt,nt,nt,i
CCn1c(CC2C(=O)Nc3ccccc32)nc2ccccc2c1=O (stereo unspecified),nt,i,nt,nt,nt,i
COc1cc(C(=O)NCCC(=O)N2CCCCC2)cc(OC)c1OC,i,i,i,i,i,i
Cc1ccc(Cl)cc1NC(=O)C(Cc1ccccc1)N1C(=O)C2C3CCC(C3)C2C1=O (stereo unspecified),nt,i,i,i,79.4µM,i
S=c1[nH]c2cc(Cl)ccc2s1,nt,i,i,13µM,?,i
CCn1c(CN2CCN(c3ccc(Cl)cc3)CC2)nc2ccccc21,i,i,i,10µM,8.9µM,i
O=C1c2cccc3c([N+](=O)[O-])ccc(c23)C(=O)N1CCc1ccccn1,nt,i,i,i,i,i
COc1cc([N+](=O)[O-])cc(/C=N/NC(=O)C(C)Nc2cccc(C)c2)c1O (stereo unspecified),i,i,i,0.89µM,1.1µM,i
Cc1cccc2c1NC(=O)C2(c1ccc(O)cc1)c1ccc(O)cc1,i,i,i,i,i,i
CCc1ccc(CNC(=O)c2ccc3nc(C4CCCCC4)oc3c2)nc1,i,nt,nt,6.3µM,11µM,nt
Cc1cc(C)cc(NC(=O)CN(C)S(=O)(=O)c2ccc3[nH]c4c(c3c2)CCCC4)c1,nt,i,nt,nt,nt,i
COCc1cc(NCc2ccc(Cl)cc2)nc(C)n1,i,i,i,i,i,i
Cc1cccc(N2CCN(C(=O)c3ccc4c(Cl)c5c(nc4c3)CCCC5)CC2C)c1 (stereo unspecified),nt,i,nt,nt,nt,i
COc1ccccc1N1CCN(C(=O)Cc2cccs2)CC1,i,i,-32,i,i,?
O=C(Oc1ccnc2cc(Cl)ccc12)N1CCCCCC1,i,i,i,i,13µM,i
CSc1nc(O)c(Nc2ccccc2)c(=O)[nH]1,nt,i[2.29 µM],nt,nt,nt,i[2.29 µM]
CC(C)CCNC(=S)Nc1ccc(Br)cc1,nt,i,i,3.55µM,10µM,i
O=C(Nc1ccc(OC(F)(F)F)cc1)Nc1cccc([N+](=O)[O-])c1,i,i,i,?,6.3µM,i
CC1(C)Cc2ccccc2C2=C(C(=O)N3CCCCCC3)C(=O)C(=O)N21,i,i,-42.5,i,i,i
Cc1cc(OCC(=O)OCC(=O)N2CC(C)CC(C)C2)ccc1Cl (stereo unspecified),nt,i,nt,nt,nt,i
Cc1ccc(NC(=S)NC2CCSc3ccccc32)cc1 (stereo unspecified),i,i,i,i,5.6µM,i
CC(C)OCCCNC(=O)c1ccc(Br)cc1,nt,i,i,i,?,i
O=C(c1cc2ccccc2oc1=O)N1CCN(CCc2ccccc2)CC1,i,i,i,i,i,i
CC1CC1C(=O)Nc1nc(-c2ccccc2)cs1 (stereo unspecified),i,i,i,i,i,i
O=C(O)c1cc(S(=O)(=O)N2CCOCC2)c(Sc2ccccn2)cc1Sc1ccccn1,i,i,i,i,i,i
SMILES,GALK inhibitor,TrxR1 substrate,Coupling enz,RORg inh,VP16 counter,rTrxR1 inhibitor
Cc1nn(-c2ccccc2)c(C)c1C(=O)N1CCN(S(=O)(=O)c2ccccc2)CC1,nt,i,nt,nt,nt,i
CCc1ccc(OCC(=O)NNC(=O)c2ccc(NC(=O)C3CC3)cc2)cc1,i,i,nt,i,i,i
CCOC(=O)c1ccc(NC(=O)c2ccc3c(c2)C(=O)N(Cc2cccnc2)C3=O)cc1,i,i,nt,i,11µM,i
CCOc1ccc(S(=O)(=O)NC2CC2)cc1C(N)=O,i,i,i,i,i[10 µM],i
COc1ccc(CNC(=O)CN(C(=O)c2csnn2)c2ccccc2F)cc1,i,i,i,i,i,i
CCn1c(=O)c(C(=O)NCc2ccccc2Cl)c(O)c2ccccc21,i,i,i,?,20µM,i
CC(=O)Nc1ccc(-c2csc(NC(=O)C3CC(=O)N(c4ccc5c(c4)OCCO5)C3)n2)cc1 (stereo unspecified),i,i,-35,i,i,i
Oc1ccc2c(c1)OCC1(O)Cc3cc(O)c(O)cc3C21 (stereo unspecified),nt,i,i,0.71µM,5.6µM,4.5µM
Cc1ccc(C(C2=C(O)CC(C)(C)CC2=O)C2C(=O)CC(C)(C)CC2=O)s1 (stereo unspecified),i,i,i,i,i,10µM
CC(C)CC(=O)NC(=S)Nc1ccc(N2CCCC2)c(Cl)c1,i,i,i,0.398µM,2.82µM,i
COc1ccccc1C(=O)NNC(=S)NC(=O)c1cc(OC)c(OC)c(OC)c1,i,i,i,?,i,i
CCOC(=O)CC1Sc2ccccc2NC1=S (stereo unspecified),nt,i,i,3.5µM,?,i
Cc1cc(C)c2nc(Nc3nc(-c4ccccc4)cc(=O)[nH]3)nc(C)c2c1,i,i,i,0.63µM,2.2µM,i
CC(c1n[nH]c(=S)n1-c1ccccc1)N1CCCCC1 (stereo unspecified),i,i,i,10µM,i,i
Cc1ccc(NC(=O)c2c([N+](=O)[O-])c(C(C)(C)C)nn2C)cc1,i,i,i,i,i,i
CCOC(=O)C1CCCN(Cc2nc(N)nc(Nc3ccccc3OC)n2)C1 (stereo unspecified),i,i,i,?,i,i
Cc1cc2c(cc1C)NC(c1c(C)n(C)n(-c3ccccc3)c1=O)C1=C(CC(C)(C)CC1=O)N2 (stereo unspecified),i,i,i,13µM,i,i
FC(F)(F)c1ccccc1NC(=S)Nc1cccc2cnccc12,i,i,i,i,i,i
O=C(CCn1cnc2onc(-c3ccc(F)cc3)c2c1=O)N1CCN(c2ccc(F)cc2)CC1,nt,i,nt,nt,nt,i
CC1CCC2C(=O)N(c3ccc(C(=O)Oc4cccc5cccnc45)cc3)C(=O)C2C1 (stereo unspecified),i,i,i,6.3µM,3.2µM,i
c1cncc(CNc2ncnc3sccc23)c1,i,i,i,?,i,i
Cc1cc(C)nc(NS(=O)(=O)c2ccc(NC(=O)CSc3nc4ccccc4[nH]3)cc2)n1,nt,i,i,i,4µM,i
O=[N+]([O-])c1ccc(Sc2ncccn2)c([N+](=O)[O-])c1,i,i,i,7.9µM,?,?
